Laboratory results reported in PubChem BioAssay AID2842 (Southern Research Institute, 2010).
The whole screen tested about 24,000 compounds, of which about 1,200 (5%) were called active. Not shown: some 2% with an inconclusive outcome. How the calls were made is not given here. The list is a sample of the results.

Assay: Mycobacterium tuberculosis H37Rv growth inhibition, putative kinase inhibitor library, confirmatory dose response (AID 2842);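 further: bacteria incubated one week before Alamar blue readout; 0% = bacteria only wells and 100% = bacteria with high antibiotic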
Details: M. tuberculosis H37Rv growth inhibition; CC50: measured here: Vero cell cytotoxicity; inhibition: active compounds read high

Structure (SMILES) | inhibition
CCCNC(=O)CSc1nc2c([nH]c3ccccc32)c(=O)n1-c1ccc(OC)c(OC)c1 | 3.01% (inactive)
COc1ccc(C(=O)c2cn(Cc3cccc(F)c3)c3ccccc3c2=O)cc1 | -1.95% (inactive)
CC1CCc2c(sc(NC(=O)c3ccc(-c4nc5ccccc5s4)s3)c2C#N)C1 (centres undefined) | 2.71% (inactive)
CCOc1cc(C(=O)Nc2nnc(-c3ccc(C)cc3)s2)cc(OCC)c1OCC | 12.5% (inactive)
Cc1ccc(C)c(S(=O)(=O)Nc2ccc(C(=O)N3CCOCC3)cc2)c1 | -13.6% (inactive)
CCN(c1ccccc1)S(=O)(=O)c1ccc(C(=O)Nc2nc(-c3ccc(C#N)cc3)cs2)cc1 | -5.78% (inactive)
O=C(O)c1cc(-c2ccc(F)cc2)nc2ccccc12 | -3.79% (inactive)
C=CCn1c(=O)c2c(nc(N/N=C/c3ccccc3O)n2C)n(C)c1=O | 69.7% (inactive)
CCn1c2c(c(=O)[nH]c1=O)C(c1ccc(O)cc1)C1=C(CC(C)(C)CC1=O)N2 (centres undefined) | -10.5% (inactive)
CCSC1=C(C#N)C(c2ccco2)C(C(=O)Nc2ccccc2OC)=C(C)N1 (centres undefined) | 13.1% (inactive)
O=C(CSc1cn(Cc2ccccc2Cl)c2ccccc12)Nc1nc2ccccc2s1 | 10.2% (inactive)
COC(=O)c1sc2nc(N)c(C#N)c(-c3ccco3)c2c1N | -11.1% (inactive)
O=C1NCCc2c(OCC(=O)N3CCCC3)cccc21 | -13.2% (inactive)
CCN1C(=O)C2(C(C#N)=C(N)Oc3c2oc(CO)cc3=O)c2ccccc21 (centres undefined) | -2.38% (inactive)
O=C(CSc1ccc2nnc(-c3cccnc3)n2n1)Nc1cccc(C(F)(F)F)c1 | 2.18% (inactive)
Cn1c(=O)c2c([nH]c(=S)n2Cc2ccc(F)cc2)n(C)c1=O | -5.83% (inactive)
O=c1/c(=C/c2ccc(Br)cc2)sc2nc(-c3ccncc3)nn12 | -4.93% (inactive)
Cc1ccc(S(=O)(=O)CCC(=O)Nc2nc(-c3cccc([N+](=O)[O-])c3)cs2)cc1 | -0.9% (inactive)
CCC(CC)C(=O)Nc1nnc(-c2ccc(Br)cc2)s1 | 5.92% (inactive)
COc1ccc(Cl)c2sc(N3CCN(C(=O)COc4ccccc4)CC3)nc12 | -14.7% (inactive)
Fc1ccc(-c2nnc(Nc3nc4c(F)cccc4s3)o2)cc1 | 35.7% (inactive)
CSc1cccc2sc(Nc3ccccc3Cl)nc12 | 43.9% (inactive)
COc1cccc(N2CC(NC(=O)N3CCN(c4ccc(F)cc4)CC3)CC2=O)c1 (centres undefined) | 1.73% (inactive)
O=C(CN1N=NC2C(=O)N(c3ccc(F)c(F)c3)C(=O)C21)Nc1cccc(F)c1 (centres undefined) | -18.6% (inactive)
